Bioassay records deposited in PubChem BioAssay by several laboratories.
Shown are actives, neighbours in structure and some others; about 9.1% of the full set was active somewhere.
Htt clearance = compounds clearing mutant huntingtin protein. inhibition, % at 1.5 µM. HeLa Exon1htt(103Q)mCFP, aggregate imaging; zero = plate's median compound well. actives 0.42% (n = 47,000). AID 853;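 active = inhibition of aggregate fluorescence above about 70%, also judged a hit by eye on the cell image, limit read from the data, passing the limit was not always enough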;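 note: cells exposed to compound for three days before fixation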
M1 agonist = agonists of M1 muscarinic receptor. actives 3% (n = 64,000). B-score at 10 µM. CHO-M1 cells, Fluo-4 calcium fluorescence, agonist mode; hits give high values;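 active = fluorescence rise, raw or as B-score row- and column-corrected plate score, outside the 99.7% band of its plate's samples, either direction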
D1 allo mod = allosteric modulators of human D1 dopamine receptor; HEK293 D1, CRE-luciferase, dopamine EC30 potentiation; actives deviate in either direction; actives 5.9% (n = 58,000); B-score at 10 µM;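 active = luminescence count or its row- and column-corrected plate score outside the 99.7% band of the plate's sample wells, on either side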
M1 antagonist = blocks the rat M1 muscarinic receptor response to acetylcholine; AID 628; P08482; actives 3.4% (n = 64,000); B-score at 10 µM; CHO-M1 cells, Fluo-4 calcium, ACh EC80 antagonist mode; hits give low values;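 active = calcium fluorescence response, raw or row-and-column corrected B-score, differing from the plate sample mean either way at a set confidence level, mostly lower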
Target sequence (P08482 whole entry, looked up): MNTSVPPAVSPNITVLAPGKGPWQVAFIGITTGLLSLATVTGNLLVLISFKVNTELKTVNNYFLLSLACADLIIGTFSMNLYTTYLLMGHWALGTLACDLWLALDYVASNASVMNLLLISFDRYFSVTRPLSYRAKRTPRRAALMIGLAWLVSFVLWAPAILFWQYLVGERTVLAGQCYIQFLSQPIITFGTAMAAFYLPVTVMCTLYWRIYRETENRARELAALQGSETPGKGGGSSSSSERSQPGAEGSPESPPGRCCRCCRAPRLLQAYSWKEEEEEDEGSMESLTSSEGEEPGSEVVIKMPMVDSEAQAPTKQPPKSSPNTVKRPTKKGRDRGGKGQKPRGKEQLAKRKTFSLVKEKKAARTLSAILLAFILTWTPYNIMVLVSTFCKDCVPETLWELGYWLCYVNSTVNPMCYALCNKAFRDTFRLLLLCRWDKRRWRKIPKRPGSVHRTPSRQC
D1 PAM confirm = D1 receptor (human) allosteric modulation, confirmed; shares compounds with D1 allo mod; HEK293 D1 CRE-luciferase, dopamine EC30 potentiation; hits give high values; luminescence at 10 µM; actives 88% (n = 2,200); AID 642;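 active = luminescence in either of two replicates above the same-plate mean plus 3 SD of the low-dose dopamine control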
D1 ag no DA = activates D1 CRE-luciferase signal without dopamine present | shares compounds with D1 allo mod | HEK293 D1 CRE-luciferase, luminescence, no dopamine; hits give high values | actives 0.8% (n = 1,900) | luminescence at 10 µM | AID 646; in the data active = luminescence above about 3900
Isoprot counter = isoproterenol response counter-screen activity for D1 modulators; shares compounds with D1 allo mod; HEK293 D1 CRE-luciferase, isoproterenol EC30 counter-screen; hits give high values; luminescence at 10 µM; actives 63% (n = 2,200); AID 647;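 active = luminescence in either replicate above plate mean of wells with a partly effective reference agonist dose plus 3 SD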;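 note: isoproterenol raises cAMP through native beta-adrenoceptor Gs so signal bypasses D1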
The depositor's hits bear a star; · = no result given.

SMILES	Htt clearance	M1 agonist	D1 allo mod	M1 antagonist	D1 PAM confirm	D1 ag no DA	Isoprot counter
CCOC(=O)NC1(NC2CCCCC2)Oc2ccccc2O1	·	-0.93	-0.095	-1.9	·	·	·
CCC(Cc1ccccc1)NC(=O)CSc1ccsc1[N+](=O)[O-] (configuration not stated)	-19	·	·	·	·	·	·
CCN(c1ccc2c(c1)OCO2)S(=O)(=O)c1cc(Br)cc2c1N(C(C)=O)CC2	4	·	·	·	·	·	·
CCOc1ccc(S(=O)(=O)Nc2cccc(Cl)c2)cc1	-26	1.6	-0.039	-0.56	·	·	·
CCOc1cc(C2C(C#N)=C(N)Oc3n[nH]c(-c4ccccc4)c32)ccc1O (configuration not stated)	·	1.2	3.8*	-0.052	5848*	1448	2572
COc1cccc(Oc2cnc(N)nc2-c2ccc(OC)cc2O)c1	-116	-0.042	15*	0.097	22464*	1596	5216*
CCOc1ccc(-c2nnn(CC(=O)NCc3cccs3)n2)cc1	11	-0.037	-0.004	0.61	·	·	·
CCc1nnc(NC(=O)c2ccc3c(c2)C(=O)N(CC)C3=O)s1	51	·	·	·	·	·	·
COc1ccc(-c2noc(COc3ccc(C)c(C)c3)n2)cc1OC	21	0.057	4.5*	0.25	9288*	·	3352*
O=C(Nc1ccc(N2CCCCC2)c(C(=O)O)c1)c1ccco1	23	0.51	0.099	0.21	·	·	·
O=c1cc(CSc2nnnn2-c2ccccc2)nc2scc(-c3ccccc3)n12	·	0.22	0.076	0.46	·	·	·
O=C1CC(N2CCC(O)(c3ccc(Cl)cc3)CC2)C(=O)N1Cc1ccc(N2CCCC2=O)cc1 (configuration not stated)	-26	0.11	0.94	-0.39	·	·	·
CC(C)C1C(C#N)=C(N)Oc2n[nH]c(-c3ccccc3)c21 (configuration not stated)	40	-0.15	3.8*	1.3*	13728*	1660	2760
CCOc1ccc(C(=O)Nc2ccc(N3CCCC3)cc2)cc1	·	-0.19	-0.06	-0.31	·	·	·
COC(=O)c1c(NC(=O)Cc2cccs2)sc(C)c1C	·	0.64	15*	-0.74	11876*	1564	3888*
Cc1ccc(Nc2nc(N)nc(CN3CCN(C)CC3)n2)cc1C	4	·	0.059	·	·	·	·
COc1ccc(CN2CCN(S(=O)(=O)c3ccccc3)CC2)c(OC)c1	6	-1.5	4.4*	0.19	6876*	1608	3612
CCOc1ccc(-c2nnc(-c3cccnc3)o2)cc1OCC	-22	0.88	8.1*	-0.64	20776*	1752	3728*
COc1ccc(CN(C2CCCC2)S(=O)(=O)c2ccc(-n3cnnn3)cc2)cc1OC	36	-2.6	5.5*	-0.3	10040*	1604	3256
O=S(=O)(NCc1ccccc1)c1cccs1	19	·	·	·	·	·	·
Cc1cccc(S(=O)(=O)c2c(N)n(Cc3ccco3)c3nc4ccccc4nc23)c1	·	0.038	-0.3	1.1	·	·	·
COc1ccc(-c2nn(C)c(=O)c3ccccc23)cc1NC(=O)Cn1nc(C)c2ccccc2c1=O	6	3.2	8.6*	0.29	19816*	1720	6752*
O=C(NCc1cccs1)C1CC(c2ccccc2O)=NO1 (configuration not stated)	·	-0.0068	2.8*	-0.13	6344*	1416	2728
COc1ccc(NS(=O)(=O)c2ccc3oc4ccccc4c3c2)cn1	8	0.44	-0.94	-0.53	·	·	·
CCC(=O)N1CCc2cc(OC)c(OC)cc2C1COc1ccc(C(=O)OC)cc1 (configuration not stated)	·	0.48	15*	-0.006	20996*	3492	9380*
COCCNC(=O)c1ccc(N(C)S(=O)(=O)c2ccc(OC)c(OC)c2)cc1	57	0.3	11*	0.26	14404*	1504	3924*
CCn1cc(C(=O)OCc2cccc(Br)c2)c(=O)c2ccc(C)nc21	18	0.42	6.6*	-0.81	14972*	1524	3252*
Cc1noc(C)c1CSc1nnc2scc(-c3ccc(Cl)cc3)n12	1	0.046	7.8*	-0.67	18508*	1640	4540*
O=C(NCc1ccco1)c1cc(-c2cccnc2)nc2ccccc12	·	0.29	0.36	-0.39	·	·	·
